Measurements published in ChEMBL document CHEMBL3433997, “St. Jude Leishmania screening dataset” (2016).

Experiments:
Format in all cases: functional
[1] = target: Solute carrier family 2, facilitated glucose transporter member 1 (Homo sapiens) (UniProt P11166); experiment: ST_JUDE_LEISH: Cytotoxicity at 2uM final concentration against transgenic Leishmania Mexicana promastigotes LmGLUT1 that are glucose transport deficient and complemented with the human glucose transporter GLUT1. Activity is measured by DNA content using SYBR green in vitro
[2] = target: Hexose transporter 1 (Plasmodium falciparum) (UniProt O97467); experiment: ST_JUDE_LEISH: Cytotoxicity at 2uM final concentration against transgenic Leishmania Mexicana promastigotes LmPfHT that are glucose transport deficient and complemented with the Plasmodium falciparum hexose transporter. Activity is measured by DNA content using SYBR green in vitro
[3] = target: Glucose transporter (Leishmania mexicana) (UniProt O61059); experiment: ST_JUDE_LEISH: Cytotoxicity at 2uM final concentration against transgenic Leishmania Mexicana promastigotes LmGT2 that are glucose transport deficient and complemented with the L. Mexicana glucose transporter 2. Activity is measured by DNA content using SYBR green in vitro

Chain of Solute carrier family 2, facilitated glucose transporter member 1 (Homo sapiens) (P11166 whole entry): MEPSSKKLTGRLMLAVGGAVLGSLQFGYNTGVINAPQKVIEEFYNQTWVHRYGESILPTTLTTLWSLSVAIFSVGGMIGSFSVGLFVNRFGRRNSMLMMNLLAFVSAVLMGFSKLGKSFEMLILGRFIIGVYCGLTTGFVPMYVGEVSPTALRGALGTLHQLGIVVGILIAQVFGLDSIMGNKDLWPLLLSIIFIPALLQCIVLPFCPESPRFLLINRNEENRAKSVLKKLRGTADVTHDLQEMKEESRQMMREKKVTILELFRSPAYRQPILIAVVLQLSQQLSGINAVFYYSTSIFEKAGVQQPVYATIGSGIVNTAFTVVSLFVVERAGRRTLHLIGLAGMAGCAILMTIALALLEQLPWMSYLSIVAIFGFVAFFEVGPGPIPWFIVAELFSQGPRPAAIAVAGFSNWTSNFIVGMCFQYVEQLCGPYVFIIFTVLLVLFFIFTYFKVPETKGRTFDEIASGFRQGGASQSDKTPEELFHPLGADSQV

Compound	inhibition [1]	inhibition [2]	inhibition [3]
COc1ccc(Br)cc1/C=C/C(=O)Nc1cccc(C2CCCN(C)C2)c1 (stereo unspecified)	6.13%	5.55%	7.45%
O=C(Nc1cccc(-c2nn3ncccc3c2-c2ccnc(Nc3cccc(-c4cnco4)c3)n2)c1)c1c(F)cccc1F	6.24%	7.13%	2.26%
COc1ccccc1OCCN(CC(O)COc1cccc2[nH]c3ccccc3c12)CC(O)COc1cccc2[nH]c3ccccc3c12 (stereo unspecified)	3.01%	2.43%	2.35%
COc1ccc(CNC(=O)c2cnc3c(O)cccc3c2Nc2cccc(NC(=O)c3ccc(F)cc3)c2)cc1	76%	78.5%	75.3%
Cc1cc(C(=O)OCC(N)=O)c(C)n1-c1ccc(F)cc1	-0.25%	6.13%	3.07%
Cc1cccc(C(=O)NC(NC(=S)Nc2cc(Cl)ccc2Cl)C(Cl)(Cl)Cl)c1 (stereo unspecified)	-0.37%	-1.9%	-2.85%
Cc1cc2nc(N/C(N)=N/C(=O)NC3CCCCC3)nc(C)c2cc1C	3.18%	3.48%	0.78%
CC(C)[C@H](NC(=O)c1ccc(O)c(-c2ccc(Cl)c(Cl)c2)c1)C(=O)NCCN1CCCCC1	-0.08%	1.9%	-1.44%
CCCCNC(=O)c1cc(CNC2CCCCC2)ccc1-c1cccc(CNCc2ccc(-c3ccccc3)cc2)c1	5.94%	5.46%	2.67%
COc1ccc2nc(C)cc(Nc3ccc(Oc4ccc(Br)c5ccccc45)c(Cl)c3)c2c1	9.47%	8.7%	3.21%
O=C(Nc1cccc(C(F)(F)F)c1)NC1CCN(c2ccnc3cc(Cl)ccc23)CC1	1.6%	1.64%	-1.47%
NCCNC(=O)c1ccc(-c2cnc3[nH]cc(-c4ccc(C(N)=O)cc4)c3c2)cc1	3.65%	2.58%	2.98%
